Values joined by “and” are separate entries in the source; they are usually repeats but may differ in a detail not shown here. Equal values may be shown once. The campaign covered roughly 350,000 compounds. About 31,000 (8.9%) were called active. A call without a number means that no potency is given here. Not shown: some 15% with an inconclusive outcome. The call rests on the fitted dose curve; in most records, active means well fitted inhibition curve with a large enough effect; inconclusive means small, poorly fitted or top-dose-only effect; inactive means no such curve, though single readings can be large or run the other way. Only a selection was taken, and actives are over-represented in it overall. The source holds several records for some structures; these can differ, active in one and inactive in another.
Potency means the concentration at half of the fitted maximal effect.

In this assay the target is Histone-lysine N-methyltransferase EHMT2 (Homo sapiens) (UniProt Q96KQ7). In words: qHTS Assay for Inhibitors of Histone Lysine Methyltransferase G9a. Further: nearly all actives have a fitted effect of over 75% in size. Conditions: G9a H3K9 monomethylation, AlphaScreen, 2 h; series mostly up to 59 µM. An outline of the steps: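 G9a (20 nM) was preincubated 15 min with compound, then reacted 2 h at room temperature with 500 nM biotin-H3K9 peptide and 20 µM SAM. Monomethyl-H3K9 detected by AlphaScreen using anti-H3K9me1 antibody.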
Histone-lysine N-methyltransferase EHMT2 (Homo sapiens), sequence (Q96KQ7 913-1193 limits assumed): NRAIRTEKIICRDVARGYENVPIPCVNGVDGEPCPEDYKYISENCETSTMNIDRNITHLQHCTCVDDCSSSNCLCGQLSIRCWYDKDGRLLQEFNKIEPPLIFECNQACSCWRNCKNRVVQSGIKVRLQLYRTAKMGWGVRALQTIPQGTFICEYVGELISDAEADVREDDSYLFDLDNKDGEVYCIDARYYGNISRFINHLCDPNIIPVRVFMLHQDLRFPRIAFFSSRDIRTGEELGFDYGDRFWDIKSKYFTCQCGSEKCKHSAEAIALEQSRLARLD
On the technique in general: qHTS replaces the single test concentration by a dilution series.
`O=C(Nc1ccc(F)cc1)N1CCN(c2ccc(F)cc2)CC1`: the Potency result was “inactive”.

Take `Cc1nn(Cc2ccccc2)c(C)c1CNC(=O)c1ccc(F)c(S(=O)(=O)N2CCOCC2)c1`: the activity, negative = inhibition was -14.2% [at 12.7 µM] (inactive). As to `CC1CCN(S(=O)(=O)c2ccc3c(ccn3CC(=O)O)c2)CC1`, the Potency entry is “inactive”. In the case of `O=C(NC1CCCCC1)N1CCc2[nH]c3ccccc3c2C1`, the Potency entry is “inactive”. For the compound `O=C(O)/C=C/c1cn(-c2ccccc2)nc1-c1cccs1`, the Potency result was “inactive”. Regarding `O=[N+]([O-])c1ccc(S(=O)(=O)Nc2cccc(-c3ccc(N4CCCC4)nn3)c2)cc1`, the Potency is 10 µM (active). The same measure, in the same setting: to `Cc1ccc(NC(=S)Nc2ncccc2C)c(C)c1` belongs 31.6 µM (active); to `CCC(C)c1ccc(NC(=S)N2CCCC2)cc1` (stereo not drawn), “inactive”. As for `O=C(NCC(c1ccco1)N1CCc2ccccc21)c1cccc(F)c1` (stereo not drawn), the Potency was 50.1 µM (active). As for `N#Cc1nc(-c2cccc3ccccc23)oc1N`, the activity, negative = inhibition was 2.47% [at 2.33 µM] (inactive).

For `Oc1ccccc1C1=NN(c2ccccc2)C(c2ccccc2)C1` (stereo not drawn), the Potency result is “inactive”. For `COc1ccc(NC(=O)CN(C)C(=O)c2cccc(S(=O)(=O)N3CCN(c4ccccc4)CC3)c2)cc1`, the activity, negative = inhibition is -46.2% [at 102 µM] (inactive). Consider `CCN1CCN(CC(=O)Nc2sc3c(c2C#N)CCC3)CC1`, for which the Potency was 70.8 µM (active).

Regarding `O=C(CSc1ncc(CO)n1Cc1ccc(F)cc1)NCc1ccco1`, the Potency result was “inactive”. For the compound `CCOC(=O)c1c(NC(=O)COc2cc(C)ccc2C(C)C)sc(C)c1C`, the Potency is 1.78 µM (active). Turning to `O=S(=O)(NCC(c1ccccc1)N1CCc2ccccc21)c1ccccc1` (stereo not drawn), the Potency was 15.8 µM (active). In the case of `CCOc1ccc(CCNC(=O)c2csc3c2CCCCC3)cc1`, the Potency result is “inactive”.

As for `O=C(CCS(=O)(=O)c1cc(Br)cc2c1N(C(=O)C1CC1)CC2)Nc1ccc(Br)cc1F`, the Potency entry is “inactive”. The same measure, in the same setting: to `CN(CC(=O)Nc1ccc(Cl)cc1)C(=O)c1ccc(COc2ccccc2)cc1` belongs “inactive”. Regarding `Cc1coc2c(O)cc3c(c12)OC1(N2CCCCC2)C(=O)NCCCC31` (stereo not drawn), the Potency is 7.94 µM (active).

Turning to `COc1cccc(CC(=O)Nc2ccc(-c3csc(C)n3)cc2)c1`, the Potency result was “inactive”. As to `COc1cccc(C(=O)NCC(=O)OCc2cc(=O)n3ccsc3n2)c1`, the Potency result was “inactive”.

As to `COc1ccccc1OCCCn1c(-c2ccc(Cl)cc2)nc2ccccc2c1=O`, the Potency entry was “inactive”. As to `CNC(=S)N1CCN(c2ccccn2)CC1`, the Potency entry was “inactive”. With `CCOC(=O)c1ccc(NC(=O)CCS(=O)(=O)c2ccc(C)cc2)cc1`, the Potency result is “inactive”. Take `Cc1ccnc(NC(=O)CNC(=O)c2ccccc2)c1`: the Potency entry was “inactive”. For `CCOC(=O)c1ccc(NC(=O)c2ncn(-c3ccccc3)n2)cc1`, the Potency entry is “inactive”. Regarding `CCN(Cc1ccccc1)S(=O)(=O)c1cc2c3c(c1)CCN3C(=O)CC2`, the Potency entry is “inactive”. As for `O=C(c1ccncc1)N1CCN(S(=O)(=O)c2cccc([N+](=O)[O-])c2)CC1`, the Potency result is “inactive”.

With `O=C(c1ccco1)N1CCC2(CC1)CN(c1ncccn1)C2`, the activity, negative = inhibition is 6.99% [at 12.7 µM] (inactive). As for `COc1ccc(NC(=O)CN(C)C(=O)Cc2coc3cc(C)c(C)cc23)cc1`, the Potency was 50.1 µM (active).

As for `COc1ccccc1C(=O)NCCC(=O)NC1=NCCS1`, the activity, negative = inhibition was 43% [at 12.7 µM] (inactive). As to `O=C(NC1CC(=O)N(c2ccc(F)cc2)C1)C1CCCCC1` (stereo not drawn), the Potency entry was “inactive”.

For the compound `COc1ccc(Cl)cc1CSc1ncn[nH]1`, the activity, negative = inhibition was 22.2% [at 102 µM] (inactive). Regarding `CCCCN=C1N/C(=C\c2ccco2)C(=O)N1c1ccccc1`, the Potency was 44.7 µM (active). With `S=c1[nH]c(-c2cccs2)cn1-c1ccccc1`, the Potency was 2.51 µM (active).

As to `N#CCSc1nn(-c2ccc(F)cc2)c(=S)s1`, the Potency entry was “inactive”.

On to `CCOc1ccc(NC(=O)Cn2c(=O)n(CCCC(=O)NCc3ccc4c(c3)OCO4)c(=O)c3ccccc32)cc1`, for which the Potency result is “inactive”. Same read-out and setting: to `O=C(N/N=C/c1ccccc1O)C1CCCC1` belongs “inactive”. For the compound `O=[N+]([O-])c1cc(C(F)(F)F)ccc1NCCc1ccncc1`, the Potency result is “inactive”. As to `COc1ccc(/C=C/c2noc(-c3ccccc3OC(C)=O)n2)cc1`, the activity, negative = inhibition is 19.6% [at 102 µM] (inactive). `COc1ccc(OC)c(CCNC(=O)c2nn(C)c3c2CS(=O)(=O)c2ccccc2-3)c1`: the activity, negative = inhibition was -15.2% [at 102 µM] (inactive). On the same count and under the same terms, in the case of `O=S(=O)(c1ccccc1)c1nc(-c2ccccc2F)oc1NCc1cccnc1` it was -3.34% [at 102 µM] (inactive). `CCNC(=O)c1cnn(-c2ccccc2)c1-c1ccccc1`: the activity, negative = inhibition was -1.29% [at 102 µM] (inactive). Regarding `CCOc1cccc(-c2nnc(SCC(=O)NC3CC3)n2C)c1`, the activity, negative = inhibition is -2.25% [at 102 µM] (inactive). On to `Cc1cc(C)c(OCCN2CC(C)OC(C)C2)c(Br)c1` (stereo not drawn), for which the Potency is 8.91 µM (active). On the same count and under the same terms, in the case of `O=C(N/N=C\c1cccnc1)c1cc(-c2ccccc2)nc2c(Cl)cccc12` it was “inactive”; in that of `Cc1cc(Cl)ccc1OCCCC(=O)Nc1cccc(-n2cnnn2)c1`, “inactive”. Regarding `CCCN1CCN(C(=O)CCCNC(=O)c2ccc(Cl)cc2)CC1`, the Potency result is “inactive”.

For `O=C(Nc1cc(Cl)cc(Cl)c1)C(NCCCO)c1ccccc1` (stereo not drawn), the Potency result is “inactive”. The same measure, in the same setting: to `Cc1onc(-c2ccccc2)c1C(=O)Nc1ccccc1C#N` belongs “inactive”; to `COc1cccc(C(=O)CC(=O)C(=O)Nc2ccc([N+](=O)[O-])cc2C)c1`, “inactive”. On to `COc1cc(/C=N\Nc2nc(-c3cccs3)c(NC(C)=O)s2)ccc1O`, for which the Potency was 11.2 µM (active). As for `COc1ccccc1-c1cc2nc(C)c(CCC(=O)O)c(C)n2n1`, the Potency result is “inactive”. For `CN(CC(=O)Nc1c(Cl)cccc1Cl)C(=O)CC1OC(=O)c2ccccc21` (stereo not drawn), the Potency entry was “inactive”. In the case of `Cc1ccc(Cl)cc1N1CCN(C(=O)C2CCC(CNS(=O)(=O)c3cccs3)CC2)CC1` (stereo not drawn), the Potency entry was “inactive”. On the same count and under the same terms, to `O=C(c1cccc2ccccc12)N1CCN(c2ccccc2F)CC1` belongs 2.82 µM (active). Same read-out and setting: to `Cc1ccc(-c2nnc(Nc3cccc(Br)c3)c3ccccc23)cc1S(=O)(=O)NCC1CCCO1` (stereo not drawn) belongs “inactive”.

Turning to `CC1CN(CC(=O)NC(C)c2ccccc2)CC(C)O1` (stereo not drawn), the Potency result is “inactive”.

In the case of `COc1ccc(N(C)S(=O)(=O)c2ccc3c(c2)CC(C)N3C(=O)C2CC2)c(OC)c1` (stereo not drawn), the Potency entry is “inactive”. With `COc1ccc(NC(=O)c2ccco2)cc1NC(=O)COc1ccc(C)c(C)c1`, the Potency result was “inactive”. Consider `COc1ccc(C2/C(=C(/O)c3ccc(OC(C)C)cc3)C(=O)C(=O)N2CCCN2CCOCC2)cc1` (stereo not drawn), for which the Potency was 44.7 µM (active).

Take `COc1ccc(NS(=O)(=O)c2ccc(C)c(C(=O)NCC(c3cccs3)N3CCOCC3)c2)cc1` (stereo not drawn): the Potency entry was “inactive”. Same read-out and setting: in the case of `CCn1c(CNC(=O)c2ccc(OC)c(OC)c2)nnc1SCC(=O)Nc1ccccc1` it was “inactive”; in that of `CC1(C(=O)NCCc2c[nH]c3ccccc23)C=CC2(CCCCC2)N1C(=O)c1ccccc1` (stereo not drawn), 79.4 µM (active).

Turning to `COc1ccccc1N1CCN(C2C(=O)c3ccccc3N2C(C)=O)CC1` (stereo not drawn), the Potency entry is “inactive”. Turning to `c1ccc(-c2cc(-c3ccccc3)[nH]n2)cc1`, the Potency result was “inactive”. As for `O=C(c1ccc(Cl)c(S(=O)(=O)N2CCCCC2)c1)N1CCCCCC1`, the Potency result was “inactive”. Same read-out and setting: to `O=C(c1ccccc1F)N1CCN(S(=O)(=O)c2ccc(Br)cc2)CC1` belongs “inactive”; to `Cc1cc(C#N)c(SCC(N)=O)nc1-c1ccc(F)cc1`, 12.6 µM (active). For `CN(C)S(=O)(=O)N1CCC(Oc2cccc(C(=O)NCCCC3CCCC3)c2)CC1`, the Potency result was “inactive”. `CCN(CC(=O)Nc1c(F)cccc1F)C(=O)c1ccc(-c2ccccc2)cc1`: the Potency result was “inactive”. Same read-out and setting: to `O=C(Cn1cc(C(F)(F)F)ccc1=O)N/N=C/c1ccc(Cl)cc1Cl` belongs “inactive”. Take `Cc1ccc(/C=N/NC(=O)CSc2nc3ccccc3o2)cc1`: the Potency result was “inactive”. Turning to `CC(Oc1ccc(Br)cc1)C(=O)NCC(c1ccco1)N1CCCCC1` (stereo not drawn), the Potency entry was “inactive”. For `CC(C)CN(C(=O)Cn1c(=O)cnc2ccccc21)C1CCS(=O)(=O)C1` (stereo not drawn), the Potency result is “inactive”.

On to `COc1ccccc1NC(=S)N1CCN(c2ccc(F)cc2)CC1`, for which the activity, negative = inhibition is -4.21% [at 0.501 µM] (inactive). For `CCS(=O)(=O)c1ncc(N(Cc2ccc(F)cc2)Cc2ccco2)c(C(=O)Nc2cc(C)ccc2C)n1`, the Potency result was “inactive”. Regarding `CC(NS(=O)(=O)c1ccc(OCC(=O)N2CCCC2)cc1)c1ccccc1` (stereo not drawn), the Potency result is “inactive”.

Regarding `COc1ccc(C(C)NC(=O)C23CC4CC(CC(C4)C2)C3)cc1` (stereo not drawn), the Potency result was “inactive”. As to `COc1cccc(/C=C/C(=O)OCC(=O)N2CCCc3ccccc32)c1`, the Potency entry is “inactive”. For `CCN(CC)CCCNC(=O)c1c(O)c2cc(F)cc3c2n(c1=O)C(C)CC3` (stereo not drawn), the activity, negative = inhibition is -70% [at 102 µM] (inactive). On to `COc1ccccc1NC(=O)CSC1=Nc2ccccc2C2=NC(CC(=O)NCc3cccs3)C(=O)N12` (stereo not drawn), for which the Potency result is “inactive”. On the same count and under the same terms, in the case of `Cc1cccc(C(=O)Nc2ccc(-c3nc4ccccc4s3)c(C)c2)c1` it was “inactive”; in that of `COc1ccc(C2=NS(=O)(=O)N(C)C(C(=O)NC(C)c3ccccc3)=C2)cc1` (stereo not drawn), “inactive and 14.1 µM (active)”; in that of `CCOc1ccc(OCC)c(Nc2nc3ccccc3n3nnnc23)c1`, “inactive”. On to `CC1CCN(C(=O)COC(=O)c2cc(=O)[nH]c3ccccc23)CC1`, for which the activity, negative = inhibition is -8.14% [at 12.7 µM] (inactive). Consider `COc1cccc(-c2noc(C3CCCN(C(=O)c4ccc(F)cc4)C3)n2)c1` (stereo not drawn), for which the Potency entry is “inactive”. With `CCN(CC)CCN(C(=O)c1ccc(N2C(=O)CCC2=O)cc1)c1nc2cc3c(cc2s1)OCO3`, the Potency was 35.5 µM (active).

Turning to `O=C(Cc1cccs1)NCc1cccc(C(F)(F)F)c1`, the Potency result is “inactive”. Consider `Cn1c(=N)n(CC(O)c2ccccc2)c2ccccc21` (stereo not drawn), for which the Potency entry was “inactive”.

`CC(=O)c1sc(N)nc1C`: the activity, negative = inhibition was -2.73% [at 2.33 µM] (inactive). On to `COc1cc2c(cc1OC)C(c1cccc([N+](=O)[O-])c1)=NCC2`, for which the activity, negative = inhibition is -8.09% [at 102 µM] (inactive).
